High-throughput results from PubChem BioAssay.
Pf growth 96h – P. falciparum growth inhibition at 96 hours; Potency, µM (series often up to 28.7 µM), usual class: inhibitors; actives 6.9% (n = 320,000); P. falciparum luciferase reporter growth, 96 h
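Luminescence readout: decreased luciferase signal marks inhibited growth of reporter-expressing P. falciparum in infected red cells (2% hematocrit, 0.05% parasitemia final), exposed to compound two generations (96 h, 37 C, 5% CO2).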
Pf growth 48h – P. falciparum growth inhibition at 48 hours (one generation); P. falciparum luciferase growth in erythrocytes, 48 h; Potency, µM (titrated, usually from 28.7 µM), most hits filed as inhibitors; actives 5.9% (n = 310,000)
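First compound was added to culture medium, then infected red cells at 0.1% parasitemia and 2% hematocrit (final). After incubation at 37 C under 5% CO2, luciferase detection reagent was dispensed and light output recorded.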
HCV inh – HCV inhibition; Huh7.5.1 HCVcc-Cre infection, luciferase reporter, 44 h; Potency, µM (titrated, usually from 41.8 µM), actives largely listed as inhibitors; actives 3.4% (n = 340,000); AID 651820
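Reporter virus HCVcc-Cre (~0.5 moi) infects cells exposed to compound; seeding density 1,000 cells/well with 4 h settling beforehand. Luminescence, 15 sec read, taken 44 h post-infection following a 15 min RT substrate incubation.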
AMA1 RON2 block – AMA1-RON2 (P. falciparum) interaction inhibition | AlphaScreen AMA1-biotinylated RON2 peptide binding | Potency, µM (doses to about 58.2 µM), actives largely listed as inhibitors | actives 0.2% (n = 360,000) | AID 720542; note: nearly all actives have a fitted effect of over 45% in size
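AMA1 (3D7) with his tag at 25 nM final met compounds first, then biotinylated RON2 peptide at 25 nM; detection used donor plus acceptor beads, 10 µg/mL apiece, read by AlphaScreen after 30 min at room temperature.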
Of the large screens only hits and unclear results are named; the others gave an inactive call. Hits are enriched below; roughly 11% of the tested compounds scored in any of these assays. Calls come from the whole dose curve; as a rule, active = well fitted curve in the direction sought with a large enough effect; inconclusive = small, poorly fitted or top-dose-only effect, or another doubt; inactive = no such curve, though single readings can be large; an effect the other way counts as inactive or inconclusive.

Cc1ccc(NC(=S)Nc2cccnc2)c(S(=O)(=O)N2CCCCC2)c1	Pf growth 96h inconclusive, HCV inh 11µM
O=[N+]([O-])c1ccccc1/C=C\C=N\N1CCN(c2ccccc2)CC1	Pf growth 96h inconclusive, HCV inh inconclusive, AMA1 RON2 block inconclusive
CCOc1cc(OCC)c(C(C)=O)cc1OCC	Pf growth 96h inconclusive
COc1ccc(N2C(=O)/C(=C\c3ccco3)N=C2SCC(=O)N(C(C)C)C(C)C)cc1Cl	Pf growth 96h inconclusive, Pf growth 48h 10.4µM
C=CC[C@H](CC(=O)N(CCO)Cc1ccccc1)C(=O)N[C@H](COC(=O)[C@@H](CC=C)Cc1ccc(F)cc1)Cc1ccccc1	HCV inh 10µM (no result: Pf growth 96h, Pf growth 48h)
NC1=NC(=Nc2cccc(S(=O)(=O)N3CCOCC3)c2)c2ccccc21	none
Cc1nnc(Nc2ccc(C(=O)O)cc2)[nH]c1=O	none
Cc1cccc(NC(=O)c2cc(NC(=O)c3ccco3)ccc2N2CCCCC2)c1	Pf growth 96h inconclusive, Pf growth 48h 4.7µM
COc1ccc(CN(C)C(=O)c2cccc(NS(=O)(=O)c3ccccc3)c2)cc1F	Pf growth 48h inconclusive
COc1cccc(-c2nn3c(-c4ccccn4)nnc3s2)c1	none (no result: Pf growth 48h)
COc1cccc2c1[C@@H]1CN(CCCCn3c(=O)[nH]c4c(sc5ncc(-c6ccccc6)nc54)c3=O)C[C@@H]1CO2	Pf growth 96h inconclusive, Pf growth 48h inconclusive, HCV inh 3.5µM
COc1ccc(Cl)cc1NC(=O)NNC(=O)c1ccccn1	Pf growth 96h 10µM
CCOC(=O)c1cnc(SCc2ccccc2)nc1N	HCV inh inconclusive (no result: Pf growth 96h)
Cc1ccc(S(=O)(=O)N2CCCCC2CCNC(=O)C(=O)NCc2ccncc2)cc1 (centres undefined)	Pf growth 96h inconclusive
Nc1sc2c(c1C(=O)NCCc1ccccc1)CCC2	Pf growth 48h 13µM
C=CCn1c2ccccc2c(=O)c2cc(C#Cc3ccsc3)ccc21	Pf growth 96h 0.33µM, Pf growth 48h 0.046µM (no result: HCV inh, AMA1 RON2 block)
O=C(CSc1nnc(-c2ccccc2)n1Cc1ccco1)Nc1ccc(S(=O)(=O)N2CCCC2)cc1	Pf growth 96h inconclusive, Pf growth 48h inconclusive, HCV inh 14.1µM
O=C(OC1CC2CC1[C@H]1CCCCN1C2=O)N1CCC(c2ccccc2)CC1 (some centres undefined)	none (no result: Pf growth 96h, Pf growth 48h, HCV inh)
OCCNCc1ccc(-c2ccccc2)cc1	HCV inh inconclusive
CC(C)c1ccc(S(=O)(=O)/N=C2\C=C(NS(=O)(=O)c3ccccc3)C(=O)c3ccccc32)cc1	AMA1 RON2 block inconclusive
Cc1cc(NC(=O)c2cc(-c3ccco3)on2)nn1Cc1ccc(Cl)cc1	Pf growth 48h 6.6µM, HCV inh inconclusive (no result: Pf growth 96h)
Cc1ccc(C)c(NC(=S)c2ccccn2)c1	Pf growth 96h 1.04µM, Pf growth 48h 11.7µM, AMA1 RON2 block inconclusive
Cn1c(N)c(C(=O)COC(=O)c2ccccc2C(F)(F)F)c(=O)n(C)c1=O	HCV inh inconclusive (no result: Pf growth 96h, Pf growth 48h)
COc1ccc(Cl)cc1NC(=O)CN(C)C(=O)c1ccc(COc2ccccc2)cc1	Pf growth 96h inconclusive, Pf growth 48h inconclusive, HCV inh inconclusive
CCn1c(SCc2ccccc2)nnc1-c1ccc(S(=O)(=O)N2CCCCC2)cc1	Pf growth 48h 10.4µM, HCV inh inconclusive
CCOC(=O)C1CCN(C(=O)COC(=O)/C=C/c2cccc(OC)c2OC)CC1	none (no result: Pf growth 96h, Pf growth 48h)
CC(C)C(=O)NNC(=O)c1c(O)c2ccccc2[nH]c1=O	Pf growth 96h inconclusive, Pf growth 48h 12µM
COc1cc2c(cc1NC(=O)/C=C/c1ccccc1)oc1ccccc12	HCV inh 7.1µM
NC(=O)C1(C(N)=O)OC1c1ccccc1 (centres undefined)	none
CCOc1ncccc1C(=O)Nc1cc(S(=O)(=O)N2CCCCC2)ccc1Cl	Pf growth 96h 0.828µM, Pf growth 48h inconclusive
CC1CCC(=C(C#N)C(=O)Nc2cccc(Cl)c2)CC1 (centres undefined)	Pf growth 96h 15µM, Pf growth 48h inconclusive
Cn1ncc(Cl)c1C(=O)N/N=C/c1cc2c(cc1[N+](=O)[O-])OCO2	Pf growth 96h inconclusive
COc1ccccc1NS(=O)(=O)c1cc(NC(=O)COc2ccccc2)ccc1N1CCOCC1	HCV inh inconclusive (no result: Pf growth 96h, Pf growth 48h)
CCC(C)c1ccc(NC(=S)N2CCN(C(=O)C3CCCO3)CC2)cc1 (centres undefined)	none
CSc1c(CC(=O)Nc2ccccc2)n(C)c2ccccc12	Pf growth 96h inconclusive, Pf growth 48h 10µM, HCV inh inconclusive
COc1ccccc1N(CC(=O)NCCSCc1ccc(C)cc1)S(=O)(=O)c1ccccc1	Pf growth 48h inconclusive, HCV inh 13µM
COC(=O)CCCC(=O)N1CCC(n2nccc2NC(=O)CCOc2ccccc2)CC1	Pf growth 96h inconclusive
O=C(Oc1ccc(C(=S)N2CCOCC2)cc1)c1ccc([N+](=O)[O-])cc1	Pf growth 96h 1.47µM
Cc1ccc2[nH]c(=O)c(C(c3nnnn3Cc3ccccc3)N3CCc4ccccc43)cc2c1 (centres undefined)	HCV inh 32µM (no result: Pf growth 96h, Pf growth 48h)
O=C(Nc1ccccn1)C(=O)Nc1ccccn1	none
S=c1[nH]nc(-c2cc(-c3ccccc3)n[nH]2)n1/N=C/C(Br)=C/c1ccccc1	Pf growth 96h 9.3µM, Pf growth 48h 5.2µM, HCV inh inconclusive
CN(C)c1cccc(C(=O)OCCNC(=O)c2cccc(S(=O)(=O)N3CCOCC3)c2)c1	Pf growth 96h inconclusive, Pf growth 48h inconclusive, HCV inh 10µM
CC(C)C[C@H](NC(=O)c1[nH]cnc1C(=O)Nc1ccc(Cl)cc1)C(=O)OC(C)(C)C	Pf growth 96h 13.1µM, Pf growth 48h 13.1µM
BrC(=C\c1ccccc1)/C=N/n1cnnc1	Pf growth 48h 10µM, HCV inh 10µM
Cc1ccc(OCCOC(=O)c2cccc(S(=O)(=O)N3CC(C)OC(C)C3)c2)cc1 (centres undefined)	Pf growth 96h inconclusive, Pf growth 48h 13µM, HCV inh 11µM
Cc1cc(-c2nc3ccccc3o2)c2ccccc2n1	Pf growth 96h inconclusive, HCV inh 14µM
O=C(CN1C(=O)NC(c2ccccc2)(c2ccccc2)C1=O)N1CCN(c2ccccc2F)CC1	Pf growth 96h inconclusive, Pf growth 48h 13µM, HCV inh inconclusive, AMA1 RON2 block inconclusive
CCOc1ccccc1N1CCN(C(=O)c2cc(-c3cccnc3)nc3c(Cl)cccc23)CC1	Pf growth 48h 3.3µM
COc1ccc(S(=O)(=O)N2CCCCC2c2cc(C(=O)Nc3ccc4c(c3)OCO4)no2)cc1 (centres undefined)	none (no result: Pf growth 96h, Pf growth 48h, HCV inh)
